Our source for the Potency, max activation and outcome values is PubChem BioAssay (Tox21).

Assay [1] in a line: Human pregnane X receptor (PXR) small molecule agonists, qHTS cell viability counter screen (AID 1346977). Also: nearly all actives have a fitted effect of over 50% in size. Also: potency is read from the fitted curve at half-maximal effect. In a few lines:
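Tox21 qHTS format; PXR-Luc HepG2, 2,000/well, charcoal-stripped FBS 5%. Cpd exposure 24hr. Read: CellTiter-Fluor fluorescence, multiplexed with luciferase.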

The nature of assay [2]: Caspase-3/7 induction in HepG2 cells by small molecules, qHTS assay (AID 1346978). Also: nearly all actives have a fitted effect of over 15% in size. Also: potency is read from the fitted curve at half-maximal effect. In a few lines: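 Wild-type HepG2 cells, 2,000/well, settled 5 hr at 37 C and 5% CO2, then compound-treated for 17 hr; caspase-3/7 activity read by luminescent Caspase-Glo 3/7 after 30 min at room temperature.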
Assay [3] can be described thus: Caspase-3/7 induction in CHO-K1 cells by small molecules, qHTS cell viability counter screen (AID 1346979). Also: nearly all actives have a fitted effect of over 35% in size. Also: potency is read from the fitted curve at half-maximal effect. In a few lines:
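CellTiter-Fluor viability check, qHTS format: wild-type CHO-K1, 16hr compound treatment, 1hr reagent incubation, fluorescence read.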
Background: qHTS replaces the single test concentration by a dilution series.

Assay [4] can be described thus: Caspase-3/7 induction in CHO-K1 cells by small molecules, qHTS assay (AID 1346980). Also: nearly all actives have a fitted effect of over 15% in size. In a few lines:
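Wild-type CHO-K1 cells exposed to compounds for 17hr at 37 C, 5% CO2. Caspase-3/7 activity then measured by Caspase-Glo 3/7 luminescence after 30min at room temperature.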

Assay [5] can be described thus: Caspase-3/7 induction in HepG2 cells by small molecules, qHTS cell viability counter screen (AID 1346981). Also: nearly all actives have a fitted effect of over 30% in size. Also: potency is read from the fitted curve at half-maximal effect. A digest of the protocol:
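HepG2, WT, 2,000 cells/well; 5 hr pre-incubation 37 C/5% CO2; compound pin-transferred from DMSO; 16 hr exposure; CellTiter-Fluor, 1 hr; fluorescence read.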

Assay [6] addresses Nuclear receptor subfamily 1 group I member 2 (Homo sapiens) (UniProt O75469). The assay is described as follows: Human pregnane X receptor (PXR) small molecule agonists, qHTS assay (AID 1346982). Also: nearly all actives have a fitted effect of over 35% in size. Also: potency is read from the fitted curve at half-maximal effect. A digest of the protocol:
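Luciferase signal from ONE-Glo (30 min, room temperature) measured activation of hPXR-driven CYP3A4 reporter expression in PXR-Luc HepG2 cells treated with compounds for 24 hr at 37 C.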

Assay [7] addresses Cytochrome P450 2D6 (Homo sapiens) (UniProt P10635). Description: Cytochrome P450 Family 2 Subfamily D Member 6 (CYP2D6) small molecule antagonists: luciferase reporter qHTS assay (AID 1671196). Also: nearly all actives have a fitted effect of over 50% in size. Also: potency is read from the fitted curve at half-maximal effect. In a few lines:
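Read-out is luminescence from luciferin formed by CYP2D6 turnover of a proluciferin substrate, recorded as relative luminescence units. Reactions ran 1 h at room temperature after NADPH regeneration solution was added.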

For assay [8], the target named is Nuclear receptor subfamily 1 group I member 2 (Rattus norvegicus) (UniProt Q9R1A7). Description: Rat pregnane X receptor (rPXR) activation by small molecules, qHTS assay (AID 1346983). Also: nearly all actives have a fitted effect of over 20% in size. Also: potency is read from the fitted curve at half-maximal effect. The conditions noted are these: rPXR luciferase reporter cells, One-Glo luminescence, 24 h; max activation: stronger effect = higher value. In a few lines: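 Cell-based rPXR activation assay: rPXR cells, 2,000 per well, rested 5hr at 37 C, then exposed to compounds in DMSO for 24 hr at 37 C. Luciferase activity read by One-Glo luminescence after 30 min at room temperature.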
Nuclear receptor subfamily 1 group I member 2 (Rattus norvegicus), sequence (Q9R1A7 whole entry, looked up): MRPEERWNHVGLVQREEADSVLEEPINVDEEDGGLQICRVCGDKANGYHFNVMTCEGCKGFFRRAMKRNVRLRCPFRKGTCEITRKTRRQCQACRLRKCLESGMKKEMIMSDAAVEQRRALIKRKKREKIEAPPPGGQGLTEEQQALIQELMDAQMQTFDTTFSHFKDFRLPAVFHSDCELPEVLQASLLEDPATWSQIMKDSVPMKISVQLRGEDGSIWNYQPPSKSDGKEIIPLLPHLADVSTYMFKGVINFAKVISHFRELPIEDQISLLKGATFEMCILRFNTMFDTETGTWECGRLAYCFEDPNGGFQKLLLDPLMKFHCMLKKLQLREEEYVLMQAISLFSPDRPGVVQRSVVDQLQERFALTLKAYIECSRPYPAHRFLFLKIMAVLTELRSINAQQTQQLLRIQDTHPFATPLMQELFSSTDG

Assay [9] has as its target Nuclear receptor subfamily 1 group I member 2 (Homo sapiens) (UniProt O75469). The assay is described as follows: CYP3A4 induction through human pregnane X receptor (PXR) by small molecules, qHTS assay (AID 1346984). Also: nearly all actives have a fitted effect of over 40% in size. A digest of the protocol: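 Luminescence readout: luciferase signal after One-Glo (30 min, room temperature), following 3 h at 37C with 3uM final Luciferin-IPA P450 substrate. Cells were DPX-2 (HepG2, PXR/CYP3A4-luc co-transfected) dosed for 24 h.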

Several values for one entry are separate records, joined by “and”; a condition that tells them apart may be missing. Equal entries are not always repeated. Results filed as inconclusive are left out. Where a structure was tested more than once in an assay, its records may differ in their call. Activity calls are given as the source filed them. Calls follow the shape of the dose curve; as a rule, active = well fitted curve in the direction sought with a large enough effect in the repeat runs; inconclusive = weak or mixed curves; inactive = no such curve, though single readings can be large; an effect the other way counts as inactive or inconclusive.
% is scaled to controls: 0 for no effect and ±100 for the full control effect.

Cytochrome P450 2D6 (Homo sapiens), sequence (P10635 whole entry, looked up): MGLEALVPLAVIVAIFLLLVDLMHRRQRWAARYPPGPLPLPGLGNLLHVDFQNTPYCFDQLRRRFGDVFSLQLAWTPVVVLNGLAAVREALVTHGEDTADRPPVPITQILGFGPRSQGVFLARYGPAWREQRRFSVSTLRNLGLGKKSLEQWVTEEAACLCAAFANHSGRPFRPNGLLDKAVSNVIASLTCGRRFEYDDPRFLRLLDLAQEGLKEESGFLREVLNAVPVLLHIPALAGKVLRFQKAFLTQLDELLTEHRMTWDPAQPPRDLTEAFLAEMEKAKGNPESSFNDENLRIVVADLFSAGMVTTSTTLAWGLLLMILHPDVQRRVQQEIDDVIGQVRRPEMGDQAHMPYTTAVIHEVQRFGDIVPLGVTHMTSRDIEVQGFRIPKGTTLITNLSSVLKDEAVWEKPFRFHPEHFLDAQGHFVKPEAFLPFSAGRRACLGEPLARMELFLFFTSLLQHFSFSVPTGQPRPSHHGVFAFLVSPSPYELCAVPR
Nuclear receptor subfamily 1 group I member 2 (Homo sapiens), sequence (O75469 whole entry, looked up): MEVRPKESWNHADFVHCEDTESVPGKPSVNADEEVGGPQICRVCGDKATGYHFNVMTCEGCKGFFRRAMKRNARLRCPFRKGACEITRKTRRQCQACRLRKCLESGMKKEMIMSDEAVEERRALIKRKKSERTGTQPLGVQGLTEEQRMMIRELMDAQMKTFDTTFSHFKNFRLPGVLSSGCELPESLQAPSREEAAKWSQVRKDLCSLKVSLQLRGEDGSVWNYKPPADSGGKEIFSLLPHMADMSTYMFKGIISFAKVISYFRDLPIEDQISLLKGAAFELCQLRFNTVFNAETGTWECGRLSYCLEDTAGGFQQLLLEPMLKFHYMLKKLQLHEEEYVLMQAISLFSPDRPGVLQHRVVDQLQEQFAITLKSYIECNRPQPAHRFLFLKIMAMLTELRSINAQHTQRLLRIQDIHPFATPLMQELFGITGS

As to `CC1(C)CC(N=C=O)CC(C)(CN=C=O)C1` (stereo unspecified), the Potency entry in assay [1], in assay [2], in assay [3], in assay [4], in assay [5] and in assay [6] was “inactive” throughout. Also, the Potency in [7] is 25.5 µM (active) and 39.9 µM (active).
Consider `CN(C)c1cccc(O)c1`, for which the Potency result in assay [1], in assay [2], in [3], in assay [4] and in [5] was “inactive” in each case. The Potency is 49.3 µM (active) and 54.5 µM (active) in [6]; 40.5 µM (active) in [7].
As to `CC(=O)[C@@]1(O)CC[C@H]2[C@@H]3CCC4=CC(=O)CC[C@]4(C)[C@H]3CC[C@@]21C`, the Potency result in assay [2], in assay [3], in [4] and in [5] was “inactive” in each case.
`CCCCC(CC)COC(C)=O` (stereo unspecified): the Potency result in [1], in [2], in [3], in assay [4], in assay [5] and in [6] was “inactive” each time. In [7], the Potency entry was “inactive”.
`OC[C@@H](O)[C@@H](O)[C@H](O)[C@@H](O)CO`: the Potency entry in assay [1], in [2], in assay [3], in [4], in [5] and in [6] was “inactive” each time. Besides, the Potency result in [7] is “inactive”.
With `O=[N+]([O-])C(CO)(CO)CO`, the Potency is 758 nM (active) and inactive in assay [1]; 1.7 µM (active) and inactive in assay [3]; 4.26 µM (active) and inactive in [5]; 1.35 µM (active) and inactive in [6]. Further, the Potency result in [2], in assay [4] and in [7] was “inactive” throughout.
Turning to `CCCCNC(N)=O`, the Potency result in assay [1], in assay [2], in [3], in [4], in assay [5] and in assay [6] was “inactive” throughout. Also, in assay [7], the Potency entry is “inactive”.
As for `CC(C)n1c(/C=C/[C@@H](O)C[C@@H](O)CC(=O)O)c(-c2ccc(F)cc2)c2ccccc21`, the Potency entry in [1], in [3], in assay [4], in [5] and in assay [7] was “inactive” throughout. For the same compound, the Potency was 12.2 µM (active) in assay [2] and 12.6 µM (active) in [8].
For `NC(=O)/N=N/C(N)=O`, the Potency entry in assay [1], in assay [2], in assay [3], in assay [4], in assay [5] and in assay [6] was “inactive” throughout. Moreover, the Potency result in assay [7] is “inactive”.
Turning to `COCC(=O)O`, the Potency entry in [1], in [2], in [3], in assay [4], in assay [5] and in [6] was “inactive” in each case. For the same compound, the Potency result in assay [7] was “inactive”.
In the case of `S=c1nc[nH]c2nc[nH]c12`, the Potency result in [1], in [2], in assay [3], in assay [4], in assay [6] and in assay [7] was “inactive” throughout. In addition, the max activation in assay [8] was -6.82% (inactive). Moreover, the compound was called inactive in [9].
Turning to `CCc1ccccc1O`, the Potency result in [1], in assay [2], in assay [3], in assay [4] and in assay [5] was “inactive” throughout. In assay [7], the Potency is 35.4 µM (active) and inactive.
For `C=C(C)C(=O)OCCC[Si](OC)(OC)OC`, the Potency entry in assay [1], in assay [2], in [3], in assay [4] and in assay [5] was “inactive” throughout. Further, the Potency was 60.4 µM (active) and inactive in assay [6]; 62.6 µM (active) and inactive in [7].
For the compound `CCC(=O)O`, the Potency result in [1], in [2], in assay [3], in assay [4], in [5] and in [6] was “inactive” in each case. Moreover, the Potency result in assay [7] is “inactive”.
Regarding `Oc1c(Cl)cc(Cl)c(Cl)c1Cl`, the Potency entry in assay [2], in assay [4] and in assay [7] was “inactive” throughout. The Potency in assay [6] is 59.8 µM (active) and 54.5 µM (active).
For the compound `Clc1ccc(Cl)c(Cl)c1Cl`, the Potency entry in assay [1], in assay [2], in [3], in assay [4], in assay [5] and in [6] was “inactive” throughout. Besides, the Potency entry in assay [7] was “inactive”.
Regarding `OCC#CCO`, the Potency result in assay [1], in [2], in assay [4], in assay [5] and in assay [7] was “inactive” in each case. For the same compound, in assay [6], the Potency was 55.3 µM (active) and inactive.
On to `CCCCOCCO`, for which the Potency entry in assay [1], in assay [2], in assay [3], in assay [4], in assay [5] and in assay [6] was “inactive” throughout. Also, the Potency entry in [7] is “inactive”.
`CC1COc2ccccc2N1C(=O)C(Cl)Cl` (stereo unspecified): the Potency in assay [1] was 39.8 µM (active); in [3], 27.3 µM (active) and 30.6 µM (active); in [5], 61 µM (active) and 27.3 µM (active); in assay [6], 61 µM (active) and 54.4 µM (active); in assay [7], 15.9 µM (active) and inactive. Besides, the Potency result in assay [2] and in assay [4] was “inactive” in each case.
`CCC(C)C=O` (stereo unspecified): the Potency result in [1], in assay [2], in assay [3], in [4], in assay [5] and in assay [6] was “inactive” throughout. Moreover, the Potency entry in assay [7] was “inactive”.
Turning to `Clc1cc(Cl)c(Cl)cc1Cl`, the Potency entry in assay [1], in assay [2], in [3], in [4], in [5] and in assay [6] was “inactive” each time. Moreover, the Potency result in assay [7] was “inactive”.
As for `Cc1ccc(N)c(S(=O)(=O)O)c1`, the Potency result in assay [1], in assay [2], in [3], in [4], in [5] and in assay [6] was “inactive” throughout. Besides, the Potency entry in [7] was “inactive”.
As for `CC(C)Cc1ccccc1`, the Potency result in assay [1], in assay [2], in assay [3], in assay [4], in assay [5] and in [6] was “inactive” throughout. Moreover, the Potency entry in assay [7] is “inactive”.
For the compound `O=c1c(-c2ccc(O)cc2)coc2cc(O)ccc12`, the Potency result in assay [1], in assay [2], in assay [3], in assay [4], in [5] and in [7] was “inactive” in each case. The Potency in assay [6] was 30.3 µM (active) and 13.7 µM (active).
